This is one part of a sample in which hits are shown more often than they occur.
GIRK2 act – Activators of human GIRK2-containing channels | HEK293 GIRK2/NPY4 cells, thallium flux fluorescence | activation (% efficacy), % for hits at 37.5 µM | 34,000 tested, under 10 active;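 active means primary screen hit, no activity in plain HEK293 cells, and in GIRK2-only cells above 5% efficacy rising with concentration; inactive means the rest, including fluorescent compounds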;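 further: efficacy is normalized control-subtracted fluorescence 15 s after thallium addition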
GluA2 TARP mod – modulators of AMPA receptor GluA2-stargazin complexes; O88602+P19491; HEK293 GluA2+stargazin, membrane potential dye (FDSS), glutamate EC50; hits were called plate by plate, in both directions; calls only at 30 µM; 40,000 tested, 3.5% active;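 active means any of four per-well response measures lying three or more SD from its plate-wide compound average, in either direction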
Target sequence (O88602 whole entry, looked up): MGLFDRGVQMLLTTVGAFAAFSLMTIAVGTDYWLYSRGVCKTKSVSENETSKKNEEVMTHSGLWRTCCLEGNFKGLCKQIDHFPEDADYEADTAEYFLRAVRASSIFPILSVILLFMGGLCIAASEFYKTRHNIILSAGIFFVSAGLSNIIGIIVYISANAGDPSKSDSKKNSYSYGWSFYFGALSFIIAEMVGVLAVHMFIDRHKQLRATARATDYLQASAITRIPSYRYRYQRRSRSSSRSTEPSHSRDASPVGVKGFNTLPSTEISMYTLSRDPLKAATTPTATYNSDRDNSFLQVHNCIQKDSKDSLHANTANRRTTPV
Target sequence (P19491 whole entry, looked up): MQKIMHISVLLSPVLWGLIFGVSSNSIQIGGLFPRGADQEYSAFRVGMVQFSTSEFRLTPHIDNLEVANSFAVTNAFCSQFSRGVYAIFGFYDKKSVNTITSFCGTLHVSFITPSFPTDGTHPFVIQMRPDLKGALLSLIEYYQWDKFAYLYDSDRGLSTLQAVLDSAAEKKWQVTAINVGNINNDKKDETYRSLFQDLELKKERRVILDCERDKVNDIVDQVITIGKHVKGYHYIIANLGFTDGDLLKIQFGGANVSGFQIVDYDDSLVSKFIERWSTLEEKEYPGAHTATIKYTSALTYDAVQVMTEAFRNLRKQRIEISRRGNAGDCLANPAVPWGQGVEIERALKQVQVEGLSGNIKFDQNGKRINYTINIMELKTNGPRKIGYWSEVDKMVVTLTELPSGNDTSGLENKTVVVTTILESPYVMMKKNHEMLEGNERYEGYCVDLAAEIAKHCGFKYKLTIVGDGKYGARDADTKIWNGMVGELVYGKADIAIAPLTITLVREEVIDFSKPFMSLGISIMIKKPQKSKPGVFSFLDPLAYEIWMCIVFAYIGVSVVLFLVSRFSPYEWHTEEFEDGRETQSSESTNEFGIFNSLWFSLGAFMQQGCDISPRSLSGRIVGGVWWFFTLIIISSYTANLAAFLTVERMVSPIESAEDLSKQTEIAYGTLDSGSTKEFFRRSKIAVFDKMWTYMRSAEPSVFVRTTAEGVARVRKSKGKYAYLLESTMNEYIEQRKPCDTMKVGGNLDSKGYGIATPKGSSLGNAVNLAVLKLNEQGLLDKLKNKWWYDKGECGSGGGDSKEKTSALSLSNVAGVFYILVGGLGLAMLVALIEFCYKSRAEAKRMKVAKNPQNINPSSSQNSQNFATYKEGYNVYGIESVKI
* = called active by the depositor.

How did O=C(CS(=O)(=O)Cc1ccccc1)Nc1nc(-c2cc([N+](=O)[O-])cs2)cs1 do in these assays?
GIRK2 act: inactive; GluA2 TARP mod: inactive

Results for CSc1cccc(NC(=O)C(=O)NCC(c2ccc(F)cc2)N2CCOCC2)c1 (centres undefined) ?
GIRK2 act: inactive; GluA2 TARP mod: inactive

What do the screens show for `CC(C)n1nccc1-c1nnc(NC(=O)c2ccc(Cl)cc2Cl)o1`?
GIRK2 act: inactive; GluA2 TARP mod: inactive

What do the screens show for `COc1ccccc1NC(=O)C(C)Sc1nnnn1-c1ccc(Cl)cc1` (centres undefined)?
GluA2 TARP mod: inactive

Results for O=S(=O)(Cc1ccc(F)cc1)NCC1CCN(Cc2ccco2)CC1 ?
GIRK2 act: inactive

Results for COc1ccc(Cl)cc1C(=O)Nc1sc(SCC(N)=O)nc1-c1ccccc1 ?
GIRK2 act: inactive; GluA2 TARP mod: inactive

How did S=c1nc(-c2ccc(Br)cc2)n(Cc2ccco2)c2c1CCCC2 do in these assays?
GluA2 TARP mod: active

What do the screens show for `COc1ccc(-c2ccc(N3CCCC(C(=O)NCc4ccc5c(c4)OCO5)C3)nn2)cc1` (centres undefined)?
GIRK2 act: inactive; GluA2 TARP mod: inactive

What do the screens show for `O=C(CCc1ccccc1)NCCn1ncc2c(N3CCCC3)ncnc21`?
GIRK2 act: inactive; GluA2 TARP mod: inactive

What do the screens show for `CCOC(=O)C1CCN(C(=O)Cc2csc(Nc3ccccc3)n2)CC1`?
GIRK2 act: inactive; GluA2 TARP mod: inactive

Results for Cc1cc(C)c2c(=O)[nH]c(SCC(N)=O)nc2n1 ?
GluA2 TARP mod: active

How did O=C(Cc1csc(Nc2ccccc2)n1)NCCc1ccccc1 do in these assays?
GIRK2 act: inactive; GluA2 TARP mod: inactive

How did COc1ccc(Cl)cc1S(=O)(=O)NCC1CCN(C(=O)Nc2ccc(F)cc2)CC1 do in these assays?
GIRK2 act: inactive; GluA2 TARP mod: active

How did Cc1ccccc1Cn1c(NC2CCCCC2)nc2c1c(=O)[nH]c(=O)n2C do in these assays?
GIRK2 act: inactive; GluA2 TARP mod: inactive

Results for COc1cccc2cc(C(=O)Nc3nnc(-c4cc(C)n(C)n4)o3)oc12 ?
GIRK2 act: inactive; GluA2 TARP mod: active

How did COc1ccc(S(=O)(=O)N2CCCc3cc(NS(=O)(=O)c4cccc(F)c4)ccc32)cc1 do in these assays?
GluA2 TARP mod: inactive

How did CCOC(=O)N1CCc2nc(NC(C)=O)sc2C1 do in these assays?
GIRK2 act: inactive; GluA2 TARP mod: inactive

What do the screens show for `COc1ccc(C2(CNC(=O)C3CCN(S(C)(=O)=O)CC3)CCCC2)cc1`?
GIRK2 act: inactive; GluA2 TARP mod: active

How did CCN(CC)S(=O)(=O)c1ccc(C(=O)Nc2cc(-c3cccs3)nn2CCO)cc1 do in these assays?
GIRK2 act: inactive; GluA2 TARP mod: active

What do the screens show for `CCC(=O)NCCCn1nc(-c2ccc(C)cc2)ccc1=O`?
GIRK2 act: inactive; GluA2 TARP mod: inactive

What do the screens show for `Cc1ccc(C(CNC(=O)COc2ccc3ccccc3c2)N(C)C)cc1` (centres undefined)?
GIRK2 act: inactive; GluA2 TARP mod: active

What do the screens show for `Cn1c(=O)[nH]c(=O)c2c1nc(N1CCCCC1)n2CC(=O)c1ccccc1`?
GluA2 TARP mod: inactive

Results for CC(C)(C)NCC(=O)N1CC(=O)Nc2ccccc21 ?
GluA2 TARP mod: inactive

How did CCSc1ccccc1C(=O)NC1CNC(=O)C1 (centres undefined) do in these assays?
GluA2 TARP mod: inactive

Results for CSc1ncccc1C(=O)N1CCC(CNC(=O)c2cc(Cl)cc(Cl)c2)CC1 ?
GIRK2 act: inactive; GluA2 TARP mod: inactive

How did Cn1ccc(C(=O)N2CCNC(=O)C2(C)C)n1 do in these assays?
GIRK2 act: inactive; GluA2 TARP mod: inactive

How did CCOc1ccc(NC(=O)c2ccc(CNS(=O)(=O)c3cccc(OC)c3)cc2)cc1 do in these assays?
GluA2 TARP mod: inactive

What do the screens show for `CCC(O)c1nc2ccccc2n1CCOc1ccccc1` (centres undefined)?
GluA2 TARP mod: active

What do the screens show for `CCOc1ccc(-n2nnnc2SC(C)C(=O)Nc2ccccc2F)cc1` (centres undefined)?
GluA2 TARP mod: active

Results for O=C(Nc1nnc(Cc2cccs2)o1)c1cc2ccccc2oc1=O ?
GIRK2 act: inactive; GluA2 TARP mod: active

What do the screens show for `COc1cn(-c2ccc(F)cc2)nc1C(=O)NCCCn1ccnc1`?
GIRK2 act: inactive; GluA2 TARP mod: active

How did O=C(c1cnn2ccccc12)N1CCN(S(=O)(=O)c2cccnc2)CC1 do in these assays?
GIRK2 act: inactive; GluA2 TARP mod: inactive

Results for COc1ccc(/C=C2\Oc3cc(OCC#N)ccc3C2=O)cc1OC ?
GluA2 TARP mod: inactive

How did CCCC(=O)Nc1ccc(S(=O)(=O)N2CCN(c3ccc4nnc(C)n4n3)CC2)cc1 do in these assays?
GIRK2 act: inactive; GluA2 TARP mod: active
